Our source for the inhibition values is PubChem BioAssay AID1918969 (ICCB-Longwood Screening Facility, Harvard Medical School, 2023).

Structures are written as SMILES. In all, about 190,000 compounds went through this assay and about 280 (0.15%) were called active. The sample as a whole holds a higher share of actives than the screen did. A number with no mark means an inactive call. Cut-off read from the data, not from the text of the source: active = inhibition above about 27% (passing the limit was not always enough); inactive = the rest.

The test system of this assay is HCMV UL50-UL53 nuclear egress complex (human cytomegalovirus). As to the kind of experiment: HCMV nuclear egress complex disruptors – biochemical, HTRF (AID 1918969). As to conditions: HTRF UL50-UL53 interaction, normalized percent inhibition; stronger effect = higher value; concentration not given here. In general terms: In TR-FRET formats the signal depends on donor and acceptor labels being close together.
`COc1ccc(OC)c(NC(=O)Cn2cnc3c2c(=O)n(C)c(=O)n3C)c1`: the inhibition (in general, the change of the read-out against control, counted positive when it falls) is -4.9%. The same measure for `O=C(CN1CCN(S(=O)(=O)c2ccc3[nH]c(=O)[nH]c3c2)CC1)N1CCCCCC1`: -26.1%; for `CCN1C(=O)c2cccc3c(S(=O)(=O)Nc4cccc(C)n4)ccc1c23`: -9%; for `Cc1nn(C)cc1CN(C)C(=O)c1cnn2c(C(F)(F)F)cc(-c3ccc(Br)cc3)nc12`: -24.9%. On to `CCCCCC#CCC#CCCCCCCCC(=O)O`, for which the inhibition was -8.8%.

Regarding `CC(C)Nc1nc(-c2ccccc2O)nc2ccccc12`, the inhibition was 54.6% (active). For the compound `CCOc1ccc(CN(C)C(=O)C2=NNC(=O)CC2)cc1`, the inhibition is -31.5%.

Consider `Cc1ccc(C(CNC(=O)Nc2ccccc2)N2CCN(C)CC2)cc1` (centres undefined), for which the inhibition was -33.4%. The result for `CCOc1cc(/C=C2/C(=O)N(c3nn[nH]n3)N=C2C)cc(Cl)c1OCC` reads -8.7%; that for `O=C(NC1CCCC1)c1ccc(Br)s1`, -3.7%; that for `COC(=O)c1cc(S(=O)(=O)N2CCc3ccccc3C2)c[nH]1`, -4.8%. For the compound `Cc1ccc(-n2ccnc(NCCc3ccccc3)c2=O)cc1`, the inhibition was -0.4%. Consider `Cc1nc(Nc2ccc(NC(=O)C(C)(C)C)cc2)cc(N(C)C)n1`, for which the inhibition is 7.9%.

With `Cc1ccc(S(=O)(=O)N(C)CC(=O)OCc2nc3ccccc3s2)cc1`, the inhibition was -25.9%. The result for `Cc1n[nH]c(C)c1Cc1ccc(N)cc1` reads -0.1%.

With `CNC(=O)COC(=O)c1ccc(Br)o1`, the inhibition was -3.2%. Consider `CCOC(=O)c1ccc(N=C2SC(C(=O)Nc3ccc(C)cc3C)CC(=O)N2C)cc1` (centres undefined), for which the inhibition is -8.2%. `CN(C)S(=O)(=O)c1ccc2nc(NC(=O)CN3C(=O)c4ccccc4C3=O)sc2c1`: the inhibition was -36.1%. For the compound `Cc1ccc(S(=O)(=O)N/N=C2/CSCC2NC(=O)c2ccccc2)cc1` (centres undefined), the inhibition was -22.7%. Turning to `COc1cc(-c2noc(-c3ccccc3)n2)ccc1OCC(=O)Nc1ccc(F)cc1`, the inhibition was -31.7%. Regarding `CC1CCN(C(=O)Cn2ncc3c4ccccc4n(Cc4ccccc4)c3c2=O)CC1`, the inhibition is -7.3%.

With `CCOC(=O)C1C(=O)CC(=O)C(C(=O)OCC)C1c1ccccc1` (centres undefined), the inhibition is -6.9%.

As to `O=C(CCc1nc2ccccc2s1)OCC(=O)c1ccco1`, the inhibition is -34.2%. Take `Cc1ccc(CNC(=O)c2ccc(-n3nnc4cccnc43)cc2)cc1`: the inhibition was -21.8%. In the case of `CCOc1cccc(C(=O)Nc2ccccc2C(=O)OC)c1`, the inhibition is 9.1%. As to `COC(=O)c1ccc(C)c(NS(=O)(=O)c2ccc3c(c2)c(=O)sn3C)c1`, the inhibition was -31.7%. As to `C=C(C)C1Cc2c(C)nn(S(=O)(=O)c3ccc(C)cc3)c2C1` (centres undefined), the inhibition was -7.3%. The same measure for `CCc1nc(-c2cc(S(=O)(=O)N3CCCC(C(=O)Nc4ccc(C)c(F)c4)C3)c(C)s2)no1` (centres undefined): -9.2%; for `Cc1ccc(C2/C(=C(\O)c3ccccc3)C(=O)C(=O)N2CCN2CCOCC2)cc1` (centres undefined): 0.4%; for `O=C(CCS(=O)(=O)c1ccc2c(c1)NC(=O)CS2)NCc1ccccc1Cl`: -15.7%.

Turning to `CCn1c(COC(=O)C2CSC3(C)CCC(=O)N23)nc2cc(S(=O)(=O)N(C)C)ccc21` (centres undefined), the inhibition was -24.2%.

Regarding `CC1(C)Cc2cccc(Oc3ncnc4sccc34)c2O1`, the inhibition was -13%. Regarding `Cc1nnc(NC(=O)Cn2cnc3oc(C)c(C)c3c2=O)s1`, the inhibition was -21.8%. `Cc1ccc2nsnc2c1S(=O)(=O)NCCc1c(C)[nH]c2ccccc12`: the inhibition is -75.9%. The result for `COc1cc(=O)[nH]c(SC(C)C(=O)Nc2ccccc2)n1` (centres undefined) reads -5.6%; that for `CC1=C(C(=O)OCCOc2ccccc2)C(c2cccnc2)C2=C(CC(c3ccc(Cl)cc3)CC2=O)N1` (centres undefined), -27.9%. On to `COc1ccccc1-c1nnc(SCC(=O)Nc2cccc3nsnc23)n1-c1ccccc1`, for which the inhibition is -31.2%. The result for `O=S(=O)(Nc1ccc(-c2ccc(N3CCCCC3)nn2)cc1)c1ccc(F)cc1F` reads -38.3%; that for `CCCCCCCCCCCCCCCC(=O)O[C@@H]1[C@@H](O)[C@@H](O)C([C@H](NC(=O)[C@@H]2C[C@@H](CCC)CN2C)[C@H](C)Cl)O[C@@H]1SC` (some centres undefined), -4.7%; that for `O=C1CC(c2ccc(S(=O)(=O)N3CCCc4ccccc43)cc2)CN1` (centres undefined), -28.3%. Consider `Cc1cc(C)c2[nH]c(=O)c(CN(C(=O)Nc3ccccc3F)C3CC3)cc2c1`, for which the inhibition is -21%. In the case of `O=C(NC1CCCCC1)c1ccc(-n2ccc3ccccc32)s1`, the inhibition was 37.9% (active). Regarding `O=C(Cc1csc(NC(=O)NC2CCCC2)n1)NCCc1c[nH]c2ccccc12`, the inhibition is -1.1%. On to `Cc1ccc(S(=O)(=O)C2(C(=O)N3CCc4ccccc43)CC2)cc1`, for which the inhibition is 1%.

As to `Cc1cc(C)cc(-n2c(CCC(=O)O)ccc2-c2cccs2)c1`, the inhibition is -19.7%. The result for `C/C(=N\O)C(C)(C)Nc1ccccc1` reads 24.2%; that for `CCCC(O)c1nc2ccccc2n1CCOc1ccccc1Cl` (centres undefined), -14.3%. The result for `CCOC(=O)C1(C2(O)C(=O)c3ccccc3C2=O)CCCC1=O` (centres undefined) reads 7.6%; that for `CCOC(=O)c1cc(Nc2cc(OCC)ccc2OCC)c2cc(C)ccc2n1`, -15.8%; that for `N#CC(C#N)=C1SCN(c2cccc(Cl)c2)CS1`, -5%. For the compound `Cc1cc(C)cc(NC2=NS(=O)(=O)c3ccccc32)c1`, the inhibition is 7.9%. Turning to `S=C(c1ccncc1)N1CCOCC1`, the inhibition is -13.4%.

On to `Cc1cc(NC(=O)c2ccc(N(C)C)cc2)no1`, for which the inhibition is 1.2%. The result for `O=C(NCCO)c1ccc(C(=O)NCCO)cc1` reads -13.4%; that for `COc1ccc(CC(=O)OCC(=O)Nc2cc(C)ccc2C)cc1`, 20.6%. For `CNC(=O)c1ccc(N2CCOc3ccc(Cl)cc32)s1`, the inhibition is 14.6%. The same measure for `Cc1ccc(N2C(=O)/C(=C/c3ccc(OCC(=O)O)c(Br)c3)C(=O)NC2=S)cc1`: -28.5%; for `O=C1c2ccccc2C(=O)C1c1ccccc1F`: -3.9%. For the compound `CC1CN(Cn2[nH]c(=O)ccc2=O)CC(C)O1` (centres undefined), the inhibition was -7.4%.
